The values that follow come from PubChem BioAssay AID720700 (The Scripps Research Institute Molecular Screening Center, 2013).

In all, about 370,000 compounds went through this assay and about 3,100 (0.84%) were called active. No stated cut-off is given here; in the data, active means inhibition above about 9.5%; inactive means the rest. For the sample, actives were picked, then their nearest neighbours and some compounds at random.

The target of this test is 1-phosphatidylinositol 4,5-bisphosphate phosphodiesterase gamma-1 (Homo sapiens) (UniProt P19174). Briefly: PLC-gamma1 enzyme inhibitors, primary screen, biochemical, fluorescence, purified enzyme (AID 720700). To be noted: purified PLC-gamma1, fluorogenic substrate, at 12.2 µM, stronger effect = higher value.
1-phosphatidylinositol 4,5-bisphosphate phosphodiesterase gamma-1 (Homo sapiens), sequence (P19174 whole entry, looked up): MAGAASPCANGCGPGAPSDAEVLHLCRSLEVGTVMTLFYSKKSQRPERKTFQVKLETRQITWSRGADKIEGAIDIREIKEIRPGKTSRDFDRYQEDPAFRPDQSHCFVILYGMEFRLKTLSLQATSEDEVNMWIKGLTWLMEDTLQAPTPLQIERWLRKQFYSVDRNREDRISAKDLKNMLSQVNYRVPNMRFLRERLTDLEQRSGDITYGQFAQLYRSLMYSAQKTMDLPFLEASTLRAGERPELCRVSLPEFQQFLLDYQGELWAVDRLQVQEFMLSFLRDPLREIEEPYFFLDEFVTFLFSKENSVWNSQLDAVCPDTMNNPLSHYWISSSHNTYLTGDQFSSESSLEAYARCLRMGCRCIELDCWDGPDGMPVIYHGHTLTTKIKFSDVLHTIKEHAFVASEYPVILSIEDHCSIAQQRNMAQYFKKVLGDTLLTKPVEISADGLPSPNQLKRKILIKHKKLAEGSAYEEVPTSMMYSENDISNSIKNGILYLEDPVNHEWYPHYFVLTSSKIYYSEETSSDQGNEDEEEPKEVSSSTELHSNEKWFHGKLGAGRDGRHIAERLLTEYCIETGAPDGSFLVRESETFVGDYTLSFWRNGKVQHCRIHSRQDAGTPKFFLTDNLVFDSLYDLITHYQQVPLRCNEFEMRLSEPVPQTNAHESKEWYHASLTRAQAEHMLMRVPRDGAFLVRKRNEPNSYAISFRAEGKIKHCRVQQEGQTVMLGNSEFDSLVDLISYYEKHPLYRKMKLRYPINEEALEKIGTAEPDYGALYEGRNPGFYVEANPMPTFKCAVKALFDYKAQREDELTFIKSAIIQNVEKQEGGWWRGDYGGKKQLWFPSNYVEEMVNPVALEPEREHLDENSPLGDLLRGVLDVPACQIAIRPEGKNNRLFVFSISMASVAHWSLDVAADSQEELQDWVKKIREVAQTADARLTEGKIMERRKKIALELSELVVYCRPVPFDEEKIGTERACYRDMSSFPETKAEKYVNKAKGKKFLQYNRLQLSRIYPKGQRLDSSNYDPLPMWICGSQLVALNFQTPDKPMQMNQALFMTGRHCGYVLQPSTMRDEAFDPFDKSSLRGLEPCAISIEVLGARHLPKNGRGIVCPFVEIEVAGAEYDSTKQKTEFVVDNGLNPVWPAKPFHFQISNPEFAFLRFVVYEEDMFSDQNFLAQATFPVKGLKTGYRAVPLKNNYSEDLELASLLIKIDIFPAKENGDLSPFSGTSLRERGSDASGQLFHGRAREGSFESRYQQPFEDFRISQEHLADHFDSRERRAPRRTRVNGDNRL
What is called inhibition is the drop in the measured response relative to a control, in per cent. In the case of `Cc1nc(COc2cccc(Cl)c2)sc1C(=O)/C=C/N(C)C`, the inhibition was -0.19% (inactive). Take `O=[N+]([O-])c1cc(C(F)(F)F)ccc1NN=C1CCCC1`: the inhibition was 11.1% (active). Under `CC(C)Cn1cnc2c1c(=O)n(CC(=O)NN)c(=O)n2Cc1ccccc1` stands -18.6% (inactive); under `O=C1NC2(CCCCCC2)C(=O)N1CCS(=O)(=O)Oc1ccccc1`, 1.93% (inactive); under `Cc1cccc(NC(=S)N(CCN(C)C)C(C)c2ccco2)c1` (stereo not drawn), -0.2% (inactive). With `O=C(NCCCN1CCCCC1)C1CC(=O)N(CCc2ccccc2)C1` (stereo not drawn), the inhibition is 10% (active). Under `CCOC(=O)C1=C(C)NC2=C(C(=O)CC(C)(C)C2)C1c1ccc2c(c1)OCO2` (stereo not drawn) stands -75.8% (inactive); under `CCOC(=O)[C@@]12CN(C(=O)OC(C)(C)C)CC=C1N(Cc1ccc(OC)cc1)C(=O)[C@H]2CC(=O)NCc1ccc(OC)c(OC)c1`, 2.04% (inactive). Take `O=C1/C(=C\c2ccsc2)NC(=S)N1c1ccccc1`: the inhibition is 9.99% (active). In the case of `COc1ccnc(C(=O)N2CCC(Oc3cccnc3)CC2)c1`, the inhibition is 0.2% (inactive). Take `Cc1ccc(C(c2nnnn2CS(=O)(=O)c2ccc(C)cc2)N2CCC(C)CC2)cc1` (stereo not drawn): the inhibition was 0.22% (inactive). As for `CCOC(=O)C1CCN(C(=O)C(C)(C)NC(=O)Nc2ccc(F)c(F)c2)CC1`, the inhibition was 6.44% (inactive). The result for `COc1ccc(C(=O)CSc2nnc(-c3cnccn3)n2-c2ccc(C)cc2)cc1` reads -2.8% (inactive). Consider `O=c1c([N+](=O)[O-])cccn1Cc1ccc(F)cc1Cl`, for which the inhibition was 3.37% (inactive).

In the case of `CC(C)CCn1cnc2c1c(=O)n(CC(=O)NC(N)=O)c(=O)n2Cc1ccccc1`, the inhibition is 2.87% (inactive). The result for `COC(=O)C[C@H]1CC[C@H]2[C@H](COc3ccc(NC(=O)C4CC4)cc3C(=O)N2C)O1` reads -1% (inactive); that for `CN(C(=O)c1ccc(NC(=O)Cc2cccc(NC(=O)C3CCN(C(=O)c4ccccc4)CC3)c2)cc1)C1CC1`, 10.7% (active).

In the case of `COc1ccc(N2CC(C(=O)N[C@@H](C)C(=O)N3CCCCC3)CC2=O)cc1` (stereo partly drawn), the inhibition is -2.8% (inactive). Under `Cc1cccc(C(=O)Nc2c(-c3ccc(F)cc3)nc3ncccn23)c1` stands -270% (inactive). `CC(=O)C1(C(=O)Nc2nccs2)CC(c2ccccc2C(F)(F)F)=NO1` (stereo not drawn): the inhibition is -4.24% (inactive). As for `CCOC(=O)N1CCN(C(=O)C[C@H]2C[C@@]3(C(=O)OC)C(=C[C@H](C(C)(C)C)O[C@@H]3C)N(Cc3ccc(Cl)cc3Cl)C2=O)CC1`, the inhibition is -0.28% (inactive). Under `O=C(CSc1nnc(-c2ccncc2)n1C1CCCCC1)Nc1ccccc1` stands 10.2% (active); under `COCCCN(C(=O)Cn1ncc2c(=O)oc3ccc(C)cc3c21)C(C)c1ccncc1` (stereo not drawn), 2.83% (inactive).

For `Cc1ccc(Cn2ccc(NC(=O)C3C4CCC(C4)C3C(=O)O)n2)cc1` (stereo not drawn), the inhibition is 9.61% (active). For the molecule `CC(=O)c1cc(-c2ccc3ccccc3c2)c(=O)n2c1CCC2`, the inhibition is -43.4% (inactive). The result for `Clc1ccc(C2[C@H]3CN(CC4CCCCC4)[C@H](c4ccccc4)C34CC2(c2cccnc2)C4)cn1` (stereo partly drawn) reads 12.1% (active); that for `CCOC(=O)C1CCN(C(=O)C(C)(C)NC(=O)Nc2ccccc2Cl)CC1`, 0.94% (inactive). As to `CC(C)N1CCCCC(NC(=O)C(C)(C)C)C1=O` (stereo not drawn), the inhibition was -0.44% (inactive). The result for `CCC[C@H]1C(=O)CC[C@@]23CCCN2C(=O)CCC[C@@H]13` reads -1.51% (inactive). For `O=C(CN1CCN(C2CCCCC2)CC1)Nc1ccccc1N1CCCCC1`, the inhibition was 10.2% (active). The result for `FC(F)(F)c1cccc(NC(=S)OC2CCC23CCC(c2ccccc2)CC3)c1` (stereo not drawn) reads -0.1% (inactive); that for `CCN(CC(=O)Nc1ccc(C)c(S(=O)(=O)N(C)C)c1)Cc1ccccc1`, 0.58% (inactive); that for `CCc1ccccc1NC(=O)CSc1nnc(-c2cccs2)o1`, -2.39% (inactive). In the case of `O=C1c2ccccc2C(O)N1Cc1ccccc1Cl` (stereo not drawn), the inhibition is -1.89% (inactive).

`COC(=O)[C@@]12CCCCC=C1N(CCc1ccc(Cl)cc1)C(=O)[C@H]2CC(=O)NCc1ccc(OC)c(OC)c1`: the inhibition is 2.08% (inactive). Regarding `COc1ccc(-c2ccc(CN3C(CC(C)C)C(=O)N(Cc4cn(CC5CCCCC5)nn4)CCS3(=O)=O)cc2)cn1` (stereo not drawn), the inhibition was -1.63% (inactive). The result for `NC1=NN(c2cccc(C(=O)O)c2)C(=O)C1` reads 18.9% (active). Consider `Cc1cc(NS(=O)(=O)c2ccc(NC(=O)CSc3nnc(SCc4ccc(F)cc4)s3)cc2)nc(C)n1`, for which the inhibition is 6.25% (inactive). For the molecule `Cc1ccc(C2CC(c3cccc(NS(C)(=O)=O)c3)=NN2S(C)(=O)=O)cc1` (stereo not drawn), the inhibition was 2.31% (inactive).

Consider `CCOC(=O)N1CCC(NC(=O)Cc2cn(C)c3ccccc23)CC1`, for which the inhibition was 2.53% (inactive). Under `COC(=O)CN1C(=O)C(O)=C(C(C)=O)C1c1ccc([N+](=O)[O-])cc1` (stereo not drawn) stands 10.5% (active); under `CSc1ccc(C=Nn2c(-c3ccc(F)cc3)n[nH]c2=S)cc1`, 3.12% (inactive); under `O=c1c2ccccc2nnn1CSc1nnnn1-c1ccccc1`, 2.24% (inactive). `CC1(C)Cc2cccc(OCC(=O)Nc3nccs3)c2O1`: the inhibition is 0.31% (inactive). The result for `COCCNC(=O)c1ccc(Cn2c(SCC(=O)NCC3CCCO3)nc3ccc(Br)cc3c2=O)cc1` (stereo not drawn) reads 0.38% (inactive); that for `C[C@@H]1COc2cccc(N3CCCC3)c2S(=O)(=O)N1C`, -3.06% (inactive).

With `CCCCNC(=O)C[C@H]1C(=O)N(Cc2ccc(OC)cc2)C2=CCCC[C@@]21C(=O)OCC`, the inhibition was 4.39% (inactive). In the case of `Cc1ccccc1CS(=O)(=O)Cc1ccc(C(=O)Nc2ccc(Cl)cc2)o1`, the inhibition is -2.55% (inactive).

Consider `Cc1c(C#N)c2ncn(CC#N)c(=O)c2n1-c1ccccc1`, for which the inhibition is 9.69% (active).

Turning to `COc1ccc(/C(C)=N/N2CCOCC2)c(O)c1`, the inhibition is 15.9% (active).

`COc1ccc(-c2ccc(CNCCCN3CCOCC3)o2)cc1Cl`: the inhibition is 1.38% (inactive). Under `CC1(C)CC(=O)C=C(NCCCNC2CCCCC2)C1` stands 2.3% (inactive); under `CC(C)CNC(=O)OCc1cn(Cc2ccc(F)cc2)nn1`, -0.35% (inactive); under `COC(=O)[C@]12C[C@H](CC(=O)NCCCN3CCCC3=O)C(=O)N(CCc3ccc(OC)c(OC)c3)C1=C[C@H](COCc1ccccc1)O[C@@H]2C`, 4.14% (inactive). Regarding `C=C(C)C#CC(Cc1ccccc1)N(CC1CC1)/C(N)=N/C(=O)OCc1ccccc1` (stereo not drawn), the inhibition is -163% (inactive). In the case of `C=CC[C@@H](CC(=O)N[C@@H](CO)Cc1ccccc1)C(=O)N[C@H](COC(=O)[C@H](CC=C)CC(=O)OC(C)(C)C)Cc1ccccc1`, the inhibition is 0.69% (inactive). The result for `O=c1c([N+](=O)[O-])cc(C(F)(F)F)cn1Cc1cccc(Cl)c1` reads 11.6% (active); that for `C=CC[C@@H](CC(=O)N[C@@H](CO)Cc1ccccc1)C(=O)NCCOC(=O)[C@@H](CC=C)CC(=O)OC(C)(C)C`, 5.69% (inactive); that for `O=S(=O)(Nc1ncccn1)c1ccc(NS(=O)(=O)c2cccc(Cl)c2Cl)cc1`, 4.05% (inactive). The result for `Nn1c(SCC(=O)Nc2cccc3ccccc23)nnc1-c1cc(-c2ccc(F)cc2)n[nH]1` reads -1.09% (inactive). The result for `Cc1cc(C)nc(NC(=S)N2CCN(c3ccc(C(F)(F)F)cn3)CC2)c1` reads 0.58% (inactive); that for `O=C1N[C@@H](c2ccccc2)COC(=O)[C@H](Cc2ccc(F)cc2)C/C=C\C[C@@H]1CC(=O)N(CCO)Cc1ccccc1`, 9.59% (active); that for `CCC(=O)Nc1ccc(S(=O)(=O)NCC2CCCO2)cc1` (stereo not drawn), 3.4% (inactive). Take `CN(C(N)=NC(=O)/C=C/c1ccccc1)C(C#Cc1ccccc1)Cc1ccccc1` (stereo not drawn): the inhibition is -3.61% (inactive). Consider `COc1ccc(C(=O)c2c(C)c(CCC#N)n3ccccc23)c(OC)c1`, for which the inhibition is -3.69% (inactive).

In the case of `CS(=O)(=O)N(Cc1ccc(Cl)cc1)c1ccc(C(=O)NCCSCc2ccco2)cc1`, the inhibition was 9.72% (active). Under `CN(C)/C=C(/C(=O)c1ccc(F)cc1)S(=O)(=O)c1ccc(F)cc1` stands -0.23% (inactive). Regarding `COc1cc(NC(=O)C2CCCN(S(=O)(=O)c3ccc(C(C)(C)C)cc3)C2)cc(OC)c1` (stereo not drawn), the inhibition is 0.39% (inactive). `CCCCCCN1CCS(=O)(=O)N(Cc2ccc(C(F)(F)F)cc2)C(C(=O)OC)C1` (stereo not drawn): the inhibition is -2.36% (inactive). Under `CCn1c(SCC(=O)N/N=C/c2ccccc2OCC(=O)O)nnc1-c1ccc(C(C)(C)C)cc1` stands -0.82% (inactive).

For `CC(CCN1CCC(C(O)(c2ccccc2)c2ccccc2)CC1)Oc1ccc([N+](=O)[O-])cc1Cl` (stereo not drawn), the inhibition is 6.49% (inactive).

As for `Cc1nc(-c2ccc(F)cc2)c(CC(=O)Nc2cc(S(=O)(=O)N3CCCCC3)ccc2C)s1`, the inhibition is 0.89% (inactive). The result for `CS(=O)(=O)Nc1cccc(C2=NN(C(=O)c3cccc(F)c3)C(c3cccs3)C2)c1` (stereo not drawn) reads -0.97% (inactive); that for `Nc1nnc(SCC(=O)OCc2ccc(Cl)c(Cl)c2)s1`, 10.9% (active).

On to `Oc1oc(-c2ccccc2Br)nc1/C=N/c1ccccn1`, for which the inhibition was -17.6% (inactive). The result for `Cc1cc(C)c(NC(=O)CN2CCCCCC2)c(C)c1` reads 4.73% (inactive); that for `CSc1ccc(C#N)cc1NC(=O)c1ccc(Cl)cc1`, -1.63% (inactive); that for `CNC(=O)C[C@H]1C(=O)N(c2ccc(OC)cc2)C[C@@H]1Cc1ccccc1`, 1.07% (inactive).

For `FC(F)(F)c1cnc(Oc2ccccc2-c2nnc(-c3ccc(Cl)cc3)o2)c(Cl)c1`, the inhibition was 12.3% (active). Under `CCOc1ccc(N(CC(=O)Nc2c(C)n(C)n(-c3ccccc3)c2=O)S(=O)(=O)c2ccc(Cl)s2)cc1` stands 1.1% (inactive); under `COc1cc(/C=C/C(=O)n2cnc3ccccc32)cc(OC)c1OC`, -0.84% (inactive). Consider `CC(C)Cn1cnc2c1c(=O)n(CC(O)c1ccccc1)c(=O)n2CC(C)C` (stereo not drawn), for which the inhibition was 16.4% (active). The result for `COC(=O)[C@H](C(C)C)N(CCc1cn(Cc2ccccc2)nn1)S(=O)(=O)c1ccc(F)cc1Br` reads 1.89% (inactive).
